Data taken from PubChem BioAssay AID1159580 (chemical genetic matrix, 2015).
“And” between values parts separate entries of the source, which are not always exact repeats. Equal entries are not always repeated. The campaign covered roughly 5,500 compounds. About 2,000 (36%) were called active. About 18% were inconclusive and are not listed. No stated cut-off is given here; in the data, active means normalized growth mostly below about 0.91 (no sharp cut-off); inconclusive means no clear call, values can overlap the other calls; inactive means mostly above about 0.92. The list shows a part of the results.

Assay: chemical genetic growth profiling, strain panel (AID 1159580);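 further: tested at 20 µM; growth read once vehicle control cultures reached saturation at 30 °C; 1 = growth at the plate median or of vehicle wells; lower values mean less growth of the strain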
Conditions: S. cerevisiae deletion strains, growth OD

Measured: normalized growth

N[C@@H](C(=O)O)[C@@H](O)[C@H](O)[C@H](O)CO
inactive: locus YAL013W, strain DEP1, active compounds read low 1.01 | locus YAL021C, strain ccr4, active compounds read low 1.01 | locus YAL026C, strain drs2, active compounds read low 1.04 | locus YAL030W, strain snc1, active compounds read low 1.03 | locus YBL061C, strain skt5, active compounds read low 1.03 | locus YBR009C, strain hhf1, active compounds read low 1.03 | locus YBR021W, strain FUR4, active compounds read low 1.01 | locus YBR023C, strain chs3, active compounds read low 1.04 | locus YBR171W, strain sec66, active compounds read low 1.04 | locus YBR229C, strain ROT2, active compounds read low 1 | locus YBR231C, strain swc5, active compounds read low 1.03 | locus YBR279W, strain paf1, active compounds read low 1.01 | locus YCL011C, strain gbp2, active compounds read low 1.04 | locus YCL016C, strain dcc1, active compounds read low 1.02 | locus YCL029C, strain bik1, active compounds read low 1.02 | locus YCL061C, strain MRC1, active compounds read low 1.02 | locus YCL069W, strain vba3, active compounds read low 1.03 | locus YCR088W, strain abp1, active compounds read low 1.02 | locus YDL005C, strain med2, active compounds read low 1.03 | locus YDL035C, strain GPR1, active compounds read low 1.03 | locus YDL040C, strain nat1, active compounds read low 1.01 | locus YDL074C, strain BRE1, active compounds read low 1.06 | locus YDL101C, strain DUN1, active compounds read low 1.01 | locus YDL185W, strain tfp1, active compounds read low 1.02 | locus YDL192W, strain arf1, active compounds read low 1.03 | locus YDR001C, strain nth1, active compounds read low 1.02 | locus YDR069C, strain doa4, active compounds read low 1.02 | locus YDR101C, strain arx1, active compounds read low 1.02 | locus YDR137W, strain rgp1, active compounds read low 1.04 | locus YDR150W, strain NUM1, active compounds read low 1.02 | locus YDR159W, strain sac3, active compounds read low 1.07 | locus YDR162C, strain NBP2, active compounds read low 1.01 | locus YDR195W, strain ref2 1.02 | locus YDR297W, strain sur2, active compounds read low 1.03 | locus YDR318W, strain mcm21, active compounds read low 1 | locus YDR334W, strain swr1, active compounds read low 1.03 | locus YDR335W, strain msn5, active compounds read low 1.03 | locus YDR388W, active compounds read low 1.01 | locus YDR392W, strain spt3, active compounds read low 1.02 | locus YDR502C, strain sam2, active compounds read low 1.01 | locus YEL003W, strain gim4, active compounds read low 1.03 | locus YEL037C, strain rad23, active compounds read low 1.02 | locus YEL061C, strain CIN8 (second series), active compounds read low 1.03 | locus YEL061C, strain CIN8, active compounds read low 1.02 | locus YER015W, strain faa2, active compounds read low 1.03 | locus YER016W, strain bim1, active compounds read low 1.02 | locus YER110C, active compounds read low 1.02 | locus YER111C, strain swi4, active compounds read low 1.03 | locus YER155C, strain BEM2 (second series), active compounds read low 1 | locus YER155C, strain BEM2, active compounds read low 1.01 | locus YER167W, strain BCK2, active compounds read low 1 | locus YFR010W, strain ubp6, active compounds read low 1.04 | locus YGL078C, strain dbp3, active compounds read low 1.01 | locus YGL086W, strain mad1, active compounds read low 1.01 | locus YGL167C, strain pmr1, active compounds read low 1.04 | locus YGL173C, strain kem1, active compounds read low 1.04 | locus YGL227W, strain vid30, active compounds read low 1.02 | locus YGL240W, strain doc1, active compounds read low 1.02 | locus YGL248W, strain PDE1, active compounds read low 1 | locus YGL253W, strain hxk2, active compounds read low 1.04 | locus YGR135W, strain pre9, active compounds read low 1.01 | locus YGR252W, strain gcn5, active compounds read low 0.967 | locus YHR013C, strain ard1, active compounds read low 1.05 | locus YHR027C, strain rpn1, active compounds read low 1.04 | locus YHR030C, strain SLT2, active compounds read low 1.01 and 1.05 | locus YHR079C, strain IRE1 (second series), active compounds read low 1.02 | locus YHR079C, strain IRE1, active compounds read low 1.03 | locus YHR094C, strain hxt1, active compounds read low 1.02 | locus YHR129C, strain ARP1, active compounds read low 1 | locus YHR142W, strain chs7, active compounds read low 1.07 | locus YHR200W, strain rpn10, active compounds read low 1.02 | locus YIL066C, strain RNR3, active compounds read low 1.01 | locus YIL073C, strain SPO22, active compounds read low 1.05 | locus YIL125W, strain kgd1, active compounds read low 1.02 | locus YIR030C, strain dcg1, active compounds read low 1.02 | locus YJL092W, strain hpr5, active compounds read low 1.03 | locus YJL095W, strain BCK1 (second series), active compounds read low 1.02 | locus YJL095W, strain BCK1, active compounds read low 1.01 and 1.04 | locus YJL115W, strain asf1, active compounds read low 1.04 | locus YJL129C, strain trk1, active compounds read low 1.06 | locus YJL134W, strain LCB3, active compounds read low 1.01 | locus YJL154C, strain vps35, active compounds read low 1.02 | locus YJL164C, strain tpk1, active compounds read low 1.03 | locus YJL166W, strain qcr8, active compounds read low 1.03 | locus YJL168C, strain set2, active compounds read low 1.02 | locus YJL187C, strain SWE1 (second series), active compounds read low 1.01 | locus YJL187C, strain SWE1, active compounds read low 1.05 | locus YJR043C, strain POL32, active compounds read low 1.02
